Experimental findings from PubChem BioAssay (NCATS) are described below.

Assay [1] has as its target Cytochrome P450 1A2 (Homo sapiens) (UniProt P05177). The assay can be described thus: p450-cyp1a2 (AID 410; calls by dose curve; note: potency is the fitted concentration of half-maximal effect;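 for activity change, negative = inhibition: -100% = full effect of reference inhibitor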). The procedure, abridged:
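20nM CYP1A2 with 100uM Luciferin-ME (at Km) in 100mM KPO4; compound preincubated 10 min, NADPH regeneration added, 60 min at room temperature. Luciferin quantified by luminescence after detection reagent; normalized to 57 uM furafylline.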

Assay [2] deals with Mitogen-activated protein kinase 10 (Mus musculus) (UniProt Q61831). Kind of assay: JNK3 AlphaScreen Assay (AID 530; active = well fitted curve in either direction with a large enough effect, not every such curve was filed as active;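 note: kinase came from lysate of stimulated human HepG2 cells; signal reports phosphorylation of biotinylated GST-cJun 1-79 at Ser73 with 10 µM ATP; % is set by controls: 0 for no effect and ±100 for the full control effect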). The procedure, abridged:
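Pre-activated (IL-1β/TNFα) JNK3 in HepG2 lysates phosphorylates biotin-GST-cJun(1-79), 10 uM ATP; anti-phospho-cJun(Ser73) AlphaScreen read at room temperature, pH 7.6 Tris buffer. Compounds pre-incubated 15 min as titrations.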
Background: Alpha assays give light when donor and acceptor beads are brought close together.

The target of assay [3] is 3',5'-cyclic-AMP phosphodiesterase 4B (Homo sapiens) (UniProt Q07343). Kind of assay: qHTS Assay for Inhibitors of PDE-IV (AID 607; active = well fitted activation curve with a large enough effect in the main read-out, with a control signal flat, not every such curve was filed as active; note: % of control where 0% means no effect). The procedure, abridged:
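Cell-based read-out of cAMP via a modified cyclic nucleotide-gated channel and membrane potential dye (535/590 nm) in HEK293 cells expressing PDE4 endogenously. Compounds tested up to 22.9 uM final; 100 uM RO 20-1724 reference.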
A general note: Quantitative high-throughput screening tests each substance at several concentrations.

Assay [4] addresses Cytochrome P450 3A4 (Homo sapiens) (UniProt P08684). The assay can be described thus: qHTS Assay for Inhibitors and Substrates of Cytochrome P450 3A4 (AID 884). Note: nearly all actives have a fitted effect of over 50% in size. Note: potency is the fitted concentration of half-maximal effect. The procedure, abridged:
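20 nM human CYP3A4 with 25 uM Luciferin-PPXE (at KM) in 200 mM KPO4, preincubated 10 min with compound; NADPH regeneration started a 60 min RT reaction. Luciferin detected by luminescence, normalized to 57 uM ketoconazole as full inhibition.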

For assay [5] the target is unchanged. Kind of assay: qHTS Assay for Activators of Cytochrome P450 3A4 (AID 885). Note: nearly all actives have a fitted effect of over 65% in size. The procedure, abridged: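 Signal was normalized against complete inhibition by 57 uM ketoconazole. The reaction used 20nM CYP3A4 with 25uM Luciferin-PPXE, 10-min compound preincubation and a 60-min NADPH-supported step at RT.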
The target in assay [6] is Luciferin 4-monooxygenase (Photinus pyralis) (UniProt P08659). The assay can be described thus: Biochemical firefly luciferase enzyme assay for NPC (AID 624030).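 Note: purified P. pyralis luciferase at 10 nM with luciferin and ATP substrate; 0% = DMSO and -100% = full luciferase inhibition by PTC124 control; nearly all actives have a fitted effect of over 70% in size.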 The procedure, abridged:
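Purified P. pyralis luciferase at 10 nM in 50 mM Tris Acetate (final), luminescence read within 5 minutes of enzyme addition to compounds. Activity normalised to PTC124 versus DMSO; concentration-response curves classed by r2, magnitude and activity.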

Assay [7] can be described thus: S16 Schwann cell viability assay (CellTiter-Glo assay) (AID 624031).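 Note: native untransfected S16 rat Schwann cells; cellular ATP luminescence as a viability measure; plate controls were DMSO-treated cells for no effect and cell-free wells for full effect; nearly all actives have a fitted effect of over 70% in size.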 The procedure, abridged: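 Concentration-effect curves come from CellTiter-Glo luminescence of S16 rat Schwann cells after 24 h compound exposure. Each reading was normalized to DMSO wells (0%) and wells without cells, and curves were ranked by r2 and response magnitude.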
In general terms: Cellular ATP, detected with luciferase, serves as a proxy for viable cell number.

Assay [8] in a line: S16 Schwann cell PMP22 intronic element firefly luciferase assay (AID 624032).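 Note: plate controls were DMSO for no effect and PTC124 positive control mean for full effect; nearly all actives have a fitted effect of over 30% in size.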 The procedure, abridged: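 Rat S16 Schwann cells stably carrying firefly luciferase driven by a PMP22 intronic element, in 10% FBS, treated 24 h at 37 C. ONE-Glo luminescence normalized to PTC124 control and DMSO (0%); curves classed by r2, magnitude and activity.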
For a further assay, the system named is 7G8. The assay can be described thus: qHTS profiling for inhibitors of Plasmodium falciparum proliferation (AID 504749). Note: nearly all actives have a fitted effect of over 60% in size. Note: potency is the fitted concentration of half-maximal effect. The conditions noted are these: P. falciparum in erythrocytes, SYBR Green DNA, 72 h; series mostly up to 12.8 µM. The procedure, abridged: (§1)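 P. falciparum-infected erythrocytes (0.3% parasitemia, 2.5% hematocrit) incubated with compound 72 h at 37 C, 5% CO2. Parasite DNA detected by SYBR Green after lysis, overnight at room temperature; normalised to 0.29 uM artemisinin and DMSO.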

In a further assay the test system is CP215. The description is as above. The following applies: P. falciparum in erythrocytes, SYBR Green DNA, 72 h; series mostly up to 12.8 µM. The procedure, abridged: as §1
In a further assay the test system is DFO2036. The description is as above. The conditions noted are these: P. falciparum in erythrocytes, SYBR Green DNA, 72 h; series mostly up to 12.8 µM. The procedure, abridged: as §1
The test system of the next assay is DIV14. The assay is described as above. The conditions noted are these: P. falciparum in erythrocytes, SYBR Green DNA, 72 h; series mostly up to 12.8 µM. The procedure, abridged: as §1
In the next assay the test system is GB4. Described as above. The conditions noted are these: P. falciparum in erythrocytes, SYBR Green DNA, 72 h; series mostly up to 12.8 µM. The procedure, abridged:
as §1

The next assay deals with W2. Described as above. The following applies: P. falciparum in erythrocytes, SYBR Green DNA, 72 h; series mostly up to 12.8 µM. The procedure, abridged:
as §1

In assay [9] the target is Glucocorticoid receptor (Homo sapiens) (UniProt P04150). Kind of assay: GR-GFP Redistribution (AID 450;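 active = compounds whose dose series gives a full or clear partial fitted curve of increased nuclear translocation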; note: potency is the fitted concentration of half-maximal effect). The following applies: U2OS GR-GFP nuclear translocation, laser cytometry, 2 h.
Assay [10] has the same target. The assay can be described thus: GR-EFC Redistribution (AID 451; calls by dose curve; note: potency is the fitted concentration of half-maximal effect). The following applies: CHO-K1 GR-EFC translocation, beta-gal luminescence, 2 h. The procedure, abridged:
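CHO-K1 cells expressing nuclear EA and GR-ED fragments of b-gal; compounds titrated up to 46 uM final, 2 h at 37 C. GR nuclear translocation read as complemented b-gal luminescence after 1 h RT detection.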

Assay [11] in a line: NFAT Signaling Pathway (AID 444; active = well fitted curve in either direction with a large enough effect, not every such curve was filed as active;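 note: carbachol stimulus at about its EC50 of 1 µM final; % is set by controls: 0 for no effect and ±100 for the full control effect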). The following applies: Jurkat NFAT-bla M1, carbachol, beta-lactamase ratio, 5 h; at 17.2 µM (top of the series) unless noted. The procedure, abridged:
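Jurkat cells with NFAT-driven β-lactamase reporter and co-expressed M1 receptor, stimulated with carbachol (final 1 uM, ~EC50), compound titration, 5 h at 37 °C. CCF4 loaded 1 h at RT; 460/530 nm ratio gave %activity and AC50.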

A short description of assay [12]: Stat Signaling Pathway (AID 446; active = well fitted curve in either direction with a large enough effect, not every such curve was filed as active;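 note: ME-180 cervical cancer cells given 40 pM IL-6 alongside compound; SIE-controlled beta-lactamase reporter measured as 460/530 nm FRET emission ratio; % is set by controls: 0 for no effect and ±100 for the full control effect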). The procedure, abridged: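 Reporter line: ME-180 cervical carcinoma, SIE-beta-lactamase. Treatment: compound with 40 pM IL-6, 5 hrs, 37 C, in low-serum OPTI-MEM with 10 mM HEPES pH 7.3. Detection: 460/530 nm fluorescence.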
Assay [13] addresses Cytochrome P450 2D6 (Homo sapiens) (UniProt P10635). Kind of assay: qHTS Assay for Inhibitors and Substrates of Cytochrome P450 2D6 (AID 891).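 For activity change, negative = inhibition: luciferin methyl ether substrate demethylated by CYP2D6 with NADPH regeneration; % is set by controls: 0 for no effect and ±100 for the full control effect.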 Note: nearly all actives have a fitted effect of over 60% in size. Note: potency is the fitted concentration of half-maximal effect. The procedure, abridged:
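Human CYP2D6 (5 nM) with 30 uM Luciferin-ME EGE (at Km) in 100 mM KPO4, compound preincubated 10 min, then NADPH regeneration system for 60 min at room temperature. Luciferin read by luminescence; normalized to 1.43 uM quinidine.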

Assay [14] has as its target DNA dC->dU-editing enzyme APOBEC-3G (Homo sapiens) (UniProt Q9HC16). Kind of assay: qHTS for inhibitors of Vif-A3G interactions: Validation (AID 588379). Note: 0% is about no effect. The procedure, abridged: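 HeLa cells stably expressing Vif and A3G-eYFP, 700 cells/well, incubated overnight at 37 deg C, then exposed to compound overnight at 37 deg C. Inhibition of Vif-mediated degradation read as increased yellow fluorescence (Ex 488/Em 500-530) by laser-scanning cytometry.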

Unmarked numbers belong to inactive results. Inconclusive results are not listed. The source made the active and inactive calls. Unless noted, calls come from the whole dose curve; as a rule, active = well fitted curve in the direction sought with a large enough effect; inconclusive = small, poorly fitted or top-dose-only effect, or another doubt; inactive = no such curve, though single readings can be large; an effect the other way counts as inactive or inconclusive.

Chain of Glucocorticoid receptor (Homo sapiens) (P04150 whole entry, looked up): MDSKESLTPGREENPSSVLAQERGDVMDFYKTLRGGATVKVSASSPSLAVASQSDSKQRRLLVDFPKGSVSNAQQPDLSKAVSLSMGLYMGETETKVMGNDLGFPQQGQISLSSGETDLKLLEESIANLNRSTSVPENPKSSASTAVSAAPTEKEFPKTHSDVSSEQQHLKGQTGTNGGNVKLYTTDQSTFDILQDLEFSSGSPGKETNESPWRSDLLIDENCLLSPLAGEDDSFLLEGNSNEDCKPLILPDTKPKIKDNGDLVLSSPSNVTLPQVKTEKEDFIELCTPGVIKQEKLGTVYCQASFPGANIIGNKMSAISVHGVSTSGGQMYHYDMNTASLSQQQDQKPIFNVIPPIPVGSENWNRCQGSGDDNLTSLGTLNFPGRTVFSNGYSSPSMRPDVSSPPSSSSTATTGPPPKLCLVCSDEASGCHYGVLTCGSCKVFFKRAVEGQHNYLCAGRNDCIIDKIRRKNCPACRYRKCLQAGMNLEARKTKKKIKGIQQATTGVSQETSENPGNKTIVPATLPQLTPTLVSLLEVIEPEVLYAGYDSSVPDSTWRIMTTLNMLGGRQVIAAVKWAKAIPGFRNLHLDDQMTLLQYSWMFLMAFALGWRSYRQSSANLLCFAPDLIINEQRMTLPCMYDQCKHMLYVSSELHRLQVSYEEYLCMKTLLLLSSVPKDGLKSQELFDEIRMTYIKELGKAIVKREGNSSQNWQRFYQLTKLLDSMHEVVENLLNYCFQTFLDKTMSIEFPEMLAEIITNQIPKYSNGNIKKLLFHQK
Chain of Cytochrome P450 1A2 (Homo sapiens) (P05177 whole entry, looked up): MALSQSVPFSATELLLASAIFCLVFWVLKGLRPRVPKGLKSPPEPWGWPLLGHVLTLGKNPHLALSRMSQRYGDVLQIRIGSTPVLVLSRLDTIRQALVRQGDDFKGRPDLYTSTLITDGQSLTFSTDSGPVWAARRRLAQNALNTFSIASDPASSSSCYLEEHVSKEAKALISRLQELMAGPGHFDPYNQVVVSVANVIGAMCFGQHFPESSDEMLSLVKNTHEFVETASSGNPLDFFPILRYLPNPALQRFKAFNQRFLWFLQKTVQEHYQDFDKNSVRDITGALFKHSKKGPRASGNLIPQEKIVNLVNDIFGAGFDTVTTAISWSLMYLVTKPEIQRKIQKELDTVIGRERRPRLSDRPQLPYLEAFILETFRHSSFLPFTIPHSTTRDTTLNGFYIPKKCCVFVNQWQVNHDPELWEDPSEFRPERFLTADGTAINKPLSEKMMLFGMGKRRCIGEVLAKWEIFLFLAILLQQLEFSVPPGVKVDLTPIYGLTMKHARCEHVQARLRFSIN
Chain of Cytochrome P450 3A4 (Homo sapiens) (P08684 whole entry, looked up): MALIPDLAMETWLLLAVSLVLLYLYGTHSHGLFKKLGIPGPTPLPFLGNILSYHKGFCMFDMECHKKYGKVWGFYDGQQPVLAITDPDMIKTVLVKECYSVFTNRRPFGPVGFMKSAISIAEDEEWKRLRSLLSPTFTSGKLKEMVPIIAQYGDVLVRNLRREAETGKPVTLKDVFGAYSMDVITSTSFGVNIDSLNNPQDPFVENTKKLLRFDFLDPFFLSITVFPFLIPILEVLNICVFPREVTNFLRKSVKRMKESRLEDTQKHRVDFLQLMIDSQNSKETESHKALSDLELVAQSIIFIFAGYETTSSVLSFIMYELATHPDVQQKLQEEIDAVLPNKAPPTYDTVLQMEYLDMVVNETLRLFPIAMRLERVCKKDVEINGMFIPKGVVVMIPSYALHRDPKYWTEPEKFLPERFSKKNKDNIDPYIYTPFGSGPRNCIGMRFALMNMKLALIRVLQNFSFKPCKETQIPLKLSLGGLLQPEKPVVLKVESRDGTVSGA
Chain of Cytochrome P450 2D6 (Homo sapiens) (P10635 whole entry, looked up): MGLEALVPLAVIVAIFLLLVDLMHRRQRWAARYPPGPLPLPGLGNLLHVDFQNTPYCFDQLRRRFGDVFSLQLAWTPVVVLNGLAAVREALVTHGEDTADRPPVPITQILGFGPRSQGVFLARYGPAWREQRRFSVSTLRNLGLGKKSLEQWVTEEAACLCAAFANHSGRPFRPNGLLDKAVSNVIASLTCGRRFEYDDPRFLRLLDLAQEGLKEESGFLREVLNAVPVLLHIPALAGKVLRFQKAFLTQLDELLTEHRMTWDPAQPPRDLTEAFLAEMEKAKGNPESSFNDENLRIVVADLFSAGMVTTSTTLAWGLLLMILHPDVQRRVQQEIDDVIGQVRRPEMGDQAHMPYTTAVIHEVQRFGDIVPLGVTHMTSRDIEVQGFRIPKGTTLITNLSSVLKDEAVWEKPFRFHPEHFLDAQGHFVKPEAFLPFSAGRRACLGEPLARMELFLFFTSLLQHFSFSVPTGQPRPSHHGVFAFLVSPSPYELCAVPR
Chain of 3',5'-cyclic-AMP phosphodiesterase 4B (Homo sapiens) (Q07343 whole entry, looked up): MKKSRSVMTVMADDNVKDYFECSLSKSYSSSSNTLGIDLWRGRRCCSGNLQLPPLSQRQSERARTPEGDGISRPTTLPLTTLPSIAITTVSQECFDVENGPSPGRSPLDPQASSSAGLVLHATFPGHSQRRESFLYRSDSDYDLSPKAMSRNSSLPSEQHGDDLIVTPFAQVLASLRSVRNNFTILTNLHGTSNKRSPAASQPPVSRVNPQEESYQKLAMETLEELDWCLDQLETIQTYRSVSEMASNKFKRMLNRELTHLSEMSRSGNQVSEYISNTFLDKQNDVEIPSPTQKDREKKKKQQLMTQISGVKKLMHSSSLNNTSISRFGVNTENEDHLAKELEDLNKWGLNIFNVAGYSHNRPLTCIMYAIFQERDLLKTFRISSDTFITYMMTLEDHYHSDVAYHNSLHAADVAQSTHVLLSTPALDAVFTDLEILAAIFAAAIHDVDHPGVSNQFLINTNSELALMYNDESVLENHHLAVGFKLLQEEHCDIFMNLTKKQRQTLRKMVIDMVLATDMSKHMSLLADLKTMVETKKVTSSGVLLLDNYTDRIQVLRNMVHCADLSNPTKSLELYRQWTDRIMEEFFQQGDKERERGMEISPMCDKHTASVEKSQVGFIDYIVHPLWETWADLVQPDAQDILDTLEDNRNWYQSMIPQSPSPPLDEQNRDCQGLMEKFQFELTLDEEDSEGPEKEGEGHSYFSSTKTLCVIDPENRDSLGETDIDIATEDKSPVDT
Chain of DNA dC->dU-editing enzyme APOBEC-3G (Homo sapiens) (Q9HC16 whole entry, looked up): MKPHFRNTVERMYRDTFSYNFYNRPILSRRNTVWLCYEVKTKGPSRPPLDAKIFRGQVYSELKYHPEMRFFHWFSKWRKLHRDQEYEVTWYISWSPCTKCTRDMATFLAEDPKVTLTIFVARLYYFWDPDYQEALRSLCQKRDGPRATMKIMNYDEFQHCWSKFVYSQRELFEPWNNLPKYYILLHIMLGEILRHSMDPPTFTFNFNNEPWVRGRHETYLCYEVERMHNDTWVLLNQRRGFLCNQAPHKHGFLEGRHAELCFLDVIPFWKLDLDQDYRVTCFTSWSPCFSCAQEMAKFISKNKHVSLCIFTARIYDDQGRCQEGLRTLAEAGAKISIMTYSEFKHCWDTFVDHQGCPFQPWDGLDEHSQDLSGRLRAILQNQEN
Chain of Luciferin 4-monooxygenase (Photinus pyralis) (P08659 whole entry, looked up): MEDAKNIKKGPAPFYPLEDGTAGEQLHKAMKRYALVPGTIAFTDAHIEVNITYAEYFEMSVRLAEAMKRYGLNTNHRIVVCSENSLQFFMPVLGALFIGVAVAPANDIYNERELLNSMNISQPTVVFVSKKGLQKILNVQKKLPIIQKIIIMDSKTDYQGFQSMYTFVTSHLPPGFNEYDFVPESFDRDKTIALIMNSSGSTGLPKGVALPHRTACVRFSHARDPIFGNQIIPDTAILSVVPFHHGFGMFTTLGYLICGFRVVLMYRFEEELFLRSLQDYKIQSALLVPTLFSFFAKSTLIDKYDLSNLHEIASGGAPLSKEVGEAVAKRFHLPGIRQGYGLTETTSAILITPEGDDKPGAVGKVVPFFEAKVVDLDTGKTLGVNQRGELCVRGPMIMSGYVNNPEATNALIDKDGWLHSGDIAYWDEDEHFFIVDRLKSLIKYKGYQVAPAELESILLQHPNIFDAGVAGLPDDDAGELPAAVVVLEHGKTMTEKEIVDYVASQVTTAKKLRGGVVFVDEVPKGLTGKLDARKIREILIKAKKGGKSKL

With `CC1(C)S[C@@H]2[C@H](NC(=O)[C@@H](N)c3ccccc3)C(=O)N2[C@H]1C(=O)O[C@H]1OC(=O)c2ccccc21`, the Potency entry (in assay [1]; in assay [2]; in assay [5]; in assay [6]; in assay [8]; with 7G8) was “inactive” each time. In addition, the Potency entry in the assay on CP215, in the assay with DFO2036, in the assay on DIV14, in the assay with GB4 and with W2 was “inactive” throughout. Further, the call in assay [3] and in [7] was inactive. In addition, the Potency in assay [4] is 1.58 µM (active).

As to `CC[C@H](C(=O)[C@H](C)[C@H](O)[C@H](C)CCc1ccc(C)c(O)c1C(=O)O)[C@H]1O[C@](CC)([C@@H]2CC[C@@](O)(CC)[C@H](C)O2)C[C@H]1C`, the Potency entry in assay [1], in assay [2] and in assay [5] was “inactive” in each case. For the same molecule, the Potency in assay [9] and in [10] was greater than 20.6 µM in each case. The molecule was classed as inactive in assay [3].

As for `COC(=O)[C@@H]1[C@@H]2C[C@H]3c4[nH]c5cc(OC)ccc5c4CCN3C[C@@H]2C[C@H](OC(=O)/C=C\c2cc(OC)c(OC)c(OC)c2)[C@H]1OC`, the activity change, negative = inhibition in [11] is 0.402%. For the same molecule, the molecule was classed as inactive in assay [12], in [3] and in assay [7]. Besides, the Potency was greater than 20.6 µM in assay [9]; greater than 20.6 µM in assay [10]; 3.16 µM (active) with 7G8; 5.73 µM (active) in the assay with DIV14; 5.1 µM (active) in the assay with GB4; 1.81 µM (active) in the assay on W2.

For the molecule `O=c1cc(-c2cccc(O)c2)oc2cc(O)ccc12`, the Potency was 5.01 µM (active) in assay [1], greater than 46 µM in [9], greater than 46 µM in [10] and 12.6 µM (active) in assay [4]. Further, the Potency entry in assay [2], in [5] and in [13] was “inactive” throughout. Moreover, the molecule was called inactive in assay [3] and in assay [14].

With `Nc1ncn([C@H]2O[C@@H](CO)[C@@H](O)[C@@H]2O)c(=O)n1`, in [11], the activity change, negative = inhibition was -16.5%. The Potency in assay [9] and in assay [10] was greater than 20.6 µM each time. Further, the Potency entry in assay [2] was “inactive”. Moreover, the result in assay [3] was inactive.

Regarding `Cc1onc(-c2c(F)cccc2Cl)c1C(=O)N[C@H]1C(=O)N2[C@H]1SC(C)(C)[C@H]2C(=O)O`, the Potency result in assay [1] and in assay [2] was “inactive” each time. Further, in [11], the activity change, negative = inhibition was -12.5%. The call in assay [12] and in assay [3] was inactive. Further, the Potency in assay [9] and in [10] was greater than 20.6 µM throughout.

With `C[C@@H](Cc1cccc(C(F)(F)F)c1)NCCOC(=O)c1ccccc1`, in assay [11], the activity change, negative = inhibition is -24.1%. In [12], the outcome was inactive. Moreover, the Potency in [10] was greater than 20.6 µM; in assay [13], 15.8 nM (active). Besides, in assay [2], the Potency entry was “inactive”.

As to `O[C@@](CCN1CCCCC1)(c1ccccc1)[C@@H]1C[C@H]2C=C[C@@H]1C2`, the Potency entry in assay [1] and in assay [2] was “inactive” each time. Besides, the result in [12] was inactive. The results for the Potency in assay [9] and in assay [13] were greater than 20.6 µM and 2000 nM (active), respectively.

In the case of `Nc1ncnc2c1ncn2[C@@H]1O[C@H](COP(=O)(O)O)[C@@H](O)[C@@H]1O`, the Potency entry in [1], in assay [2], in [4] and in assay [13] was “inactive” throughout. Besides, the activity change, negative = inhibition in assay [11] is -4.61%. The Potency in [9] and in assay [10] was greater than 20.6 µM each time. In addition, the call in [3] was inactive.
